Screens deposited in PubChem BioAssay by National Center for Advancing Translational Sciences (NCATS).
This is a sample that favours compounds with a hit; in the whole collection about 1% have one here.
RXFP1 antagonist: blocks the human relaxin receptor RXFP1; activity change, negative = inhibition, % at 57.5 µM; HEK293-RXFP1, relaxin-stimulated cAMP HTRF, 30 min; stronger effect = lower value; 350,000 tested, 0.59% active; Q9HBX9;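 active = activity change of -60% or lower, but not beyond a set lower limit; inconclusive = change between -60% and -40%, or beyond the set limit; inactive = change above -40%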; note: % is set by controls: 0 for no effect and ±100 for the full control effect
RXFP1 agonist: RXFP1 (human) receptor agonism; Q9HBX9; HEK293T-RXFP1 cAMP TR-FRET, 30 min; response scale: percent of porcine relaxin response, buffer zero; Potency, µM (titrated, usually from 57.5 µM), for inactives: at the highest dose activation, actives largely listed as activators; 370,000 tested, 0.3% active; AID 2676; active = well fitted activation curve with a large enough effect; inconclusive = small, poorly fitted or top-dose-only effect; note: potency is the fitted concentration of half-maximal effect; % is set by controls: 0 for no effect and ±100 for the full control effect; nearly all actives have a fitted effect of over 60% in size
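HEK293 cells stably expressing RXFP1, treated 30 min at 37C with compounds plus PDE4 inhibitor Ro 20174; cAMP measured by HTRF TR-FRET. Normalized to buffer and 29 nM porcine relaxin; EC50 by Hill fit.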
TSHR antag: blocks TSH signaling through the human TSH receptor; P16473; TSHR-expressing cells, TSH-stimulated cAMP HTRF, 2 h; stronger effect = lower value; activity change, negative = inhibition, % at 11.5 µM; 330,000 tested, 0.2% active; AID 504810;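 active = activity change below a set negative limit, meaning inhibition stronger than a set level, cut at about -70% in these data; inconclusive = activity change between two set negative limits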; note: % is set by controls: 0 for no effect and ±100 for the full control effect
Target sequence (P16473 whole entry, looked up): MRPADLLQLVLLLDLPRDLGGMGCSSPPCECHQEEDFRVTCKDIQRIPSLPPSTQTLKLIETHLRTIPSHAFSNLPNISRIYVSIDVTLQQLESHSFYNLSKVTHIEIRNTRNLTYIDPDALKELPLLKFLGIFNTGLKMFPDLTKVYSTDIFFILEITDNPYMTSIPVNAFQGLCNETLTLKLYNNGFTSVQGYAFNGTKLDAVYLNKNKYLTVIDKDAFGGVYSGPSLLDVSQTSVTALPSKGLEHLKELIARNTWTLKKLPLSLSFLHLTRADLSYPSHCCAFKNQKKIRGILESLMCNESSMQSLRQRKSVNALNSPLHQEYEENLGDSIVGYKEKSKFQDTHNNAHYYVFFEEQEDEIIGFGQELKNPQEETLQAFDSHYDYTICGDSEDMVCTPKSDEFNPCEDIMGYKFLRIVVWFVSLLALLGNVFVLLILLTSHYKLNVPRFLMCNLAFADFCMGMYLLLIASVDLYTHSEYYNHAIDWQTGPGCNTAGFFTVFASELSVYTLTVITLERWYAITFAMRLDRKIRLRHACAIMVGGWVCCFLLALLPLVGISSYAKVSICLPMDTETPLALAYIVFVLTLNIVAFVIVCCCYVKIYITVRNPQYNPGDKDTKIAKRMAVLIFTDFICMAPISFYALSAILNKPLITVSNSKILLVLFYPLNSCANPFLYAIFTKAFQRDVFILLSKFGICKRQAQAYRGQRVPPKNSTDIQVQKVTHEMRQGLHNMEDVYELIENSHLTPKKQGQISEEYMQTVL
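Antagonism was scored as loss of TSH-driven cAMP in TSHR cells, stimulated with 4nM TSH (EC80) for 2 hours at 37 deg C and detected by homogeneous HTRF competition immunoassay.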
gsp antag: gsp mutant antagonism; gsp-mutant cells, cAMP HTRF, 30 min; Potency, µM (top dose mostly 76.9 µM), for inactives: at the highest dose activity change, negative = inhibition, actives largely listed as inhibitors; 340,000 tested, 0.4% active; calls by dose curve; cell line not stated here;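 note: intracellular cAMP measured with PDE inhibitor Ro 20-1724 present during compound exposure; potency is the fitted concentration of half-maximal effect; % is set by controls: 0 for no effect and ±100 for the full control effect; nearly all actives have a fitted effect of over 65% in size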
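HTRF cAMP read-out (cAMP-d2 plus anti-cAMP antibody-K in lysis buffer, 30 min RT). Before lysis, cells are exposed to compounds with […] for 30 min at 37C in DPBS containing Ca/Mg, BSA and Tween 20.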
gsp ag: gsp mutant agonism | gsp mutant cells, cAMP HTRF, 30 min | Potency, µM (highest dose often 76.9 µM), for inactives: at the highest dose activation (cAMP increase), hits mostly activators | 340,000 tested, 0.13% active | AID 624287; active = well fitted activation curve with a large enough effect; inconclusive = small, poorly fitted or top-dose-only effect, or another doubt; inactive = no such curve, though single readings can be large or run the other way; cell line not stated here;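 note: phosphodiesterase inhibitor Ro 20-1724 added with compounds to block cAMP breakdown; potency is the fitted concentration of half-maximal effect; nearly all actives have a fitted effect of over 60% in size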
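Cells stably selected in G418 were plated at 2000/well, grown 16-24 hr, then given compounds in DMSO with the PDE inhibitor […] (300 uM solution added) for 30 min at 37C; cAMP was read by HTRF.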
Active calls of the source: *; ? = inconclusive; / = no result shown; [ ] = another dose, or the depositor's remark.

SMILES	RXFP1 antagonist	RXFP1 agonist	TSHR antag	gsp antag	gsp ag
COc1cccc(-c2cn3c(n2)sc2cc(C(=O)NCCCc4ccccc4)ccc23)c1	12.0	6.6%	/	/	/
COc1cccc(CNC(=O)CN2C(=O)COc3ccc(S(=O)(=O)Nc4ccccc4)cc32)c1	/	-2.3%	/	/	/
CCOc1ccccc1CNC(=O)CN1C(=O)C2CCCCN2c2ccc(C(=O)N(C)C)cc21 (stereo not given)	2.3	0.4%	/	/	/
O=C(Nc1ccc(OC(F)F)c(Cl)c1)Nc1ccc2c(c1)OCO2	-18.7	-0.8%	-17.6	?	0.6%
O=C(c1ccc(F)cc1)N1c2nc(-c3ccco3)nn2C2(CCCCC2)[C@@H]2CCCC[C@@H]21	-70.9*	2.9%	/	/	/
N#C/C(=C\c1ccncc1)c1nc2ccccc2o1	12.4	4.0%	-1.6	-2.4%	16.3%[15.4 µM]
Cc1cc(C)c(/C=C/c2onc(C)c2S(=O)(=O)N2CCC(C(=O)Nc3ccc(Cl)c(C(F)(F)F)c3)CC2)c(C)c1	6.9	-2.2%	/	/	/
COc1ccc(N(C)C(=O)c2cc3c(s2)-c2ccccc2OC3)cc1	-64.2*	0.1%	/	/	/
CC1SCC(=NOCc2ccccc2)CS1 (stereo not given)	-13.9	1.2%	-70.4*	15.9%	-16.3%[15.4 µM]
Cc1ccc2[nH]c(C)cc(=S)c2c1	16.5	20µM*	13.9	/	25.7%[15.4 µM]
Cc1cc(C(=O)COC(=O)c2ccc[nH]c2=O)c(C)n1-c1ccccc1F	6.6	1.3%	-13.0	7.1%	2.3%
Cn1c(N)c(Sc2ccccc2[N+](=O)[O-])c(=O)n(C)c1=O	-23.3	-0.2%	-111.6*	6.7%	4.1%
CCC1CCCCN1S(=O)(=O)c1ccc(NC(=O)c2nc(S(C)(=O)=O)ncc2Cl)cc1 (stereo not given)	?	3.1%	-84.4*	?	-4.6%[15.4 µM]
O=c1oc2ccccc2c(Nc2ccc(F)cc2)c1[N+](=O)[O-]	-0.3	0.5%	2.4	?	-26.2%
Cc1cccc(N2CCN(c3nc4ccccc4c4nnc(C)n34)CC2)c1C	-4.6	3.9%	/	/	/
COc1cc(OC)c(Nc2c3c(nc4nc(-c5cccs5)nn24)CCCC3)cc1Cl	-34.8	2.6%	/	/	/
CN(C)CCCNC(=S)N(Cc1cccs1)Cc1cc2cc3c(cc2[nH]c1=O)OCCO3	-62.7*	1.0%	-4.3	1.6%	?
Cc1cc(C(=O)COC(=O)Cn2cnc3c2c(=O)n(C)c(=O)n3C)c(C)n1C	2.4	?	17.0	22.2%	3.98µM*
COc1ccccc1/C=C1\SC(=S)N(NS(=O)(=O)c2ccc(C)cc2)C1=O	-0.9	3.9%	-2.7	?	?
CCN(c1ccccc1)c1ncnc2c1cnn2-c1ccc(C)cc1C	?	2.9%	/	/	/
Cc1ccc(CS(=O)(=O)c2ncc(Cl)c(C(=O)Nc3ccc(OC(F)F)cc3)n2)cc1	-65.5*	-1.1%	?	?	-6.7%[15.4 µM]
O=C(NC(=S)N1CCN(c2ccc(Cl)cc2[N+](=O)[O-])CC1)c1cccs1	-64.8*	-1.2%	7.1	?	32.4%
COc1ccc(/C=C2\SC(=S)N(NS(=O)(=O)c3ccc(C)cc3)C2=O)c(OC)c1	-32.5	3.3%	11.8	50.1µM*	10.2%[15.4 µM]
CCOC(=O)c1nnn(-c2nonc2N)c1CN1CCCCCC1	-2.2	4.0%	6.4	-4.4%	-25.7%
COC(=O)c1ccc2c(=O)n(CCCN3CCCC3=O)c(=S)[nH]c2c1	24.1	-0.6%	-3.3	-10.6%	?
SMILES	RXFP1 antagonist	RXFP1 agonist	TSHR antag	gsp antag	gsp ag
O=C(Nc1ccccc1C(=O)O)c1ccc(NC(=O)c2ccc(Br)o2)cc1	-36.6	-2.4%	-29.5	35.5µM*	22.3%
Cn1cccc1-c1cc(C(=O)N/N=C/c2ccccc2Cl)[nH]n1	-22.9	1.2%	-7.8	-26.1%	-5.7%
Cc1cc(C(=O)COC(=O)c2ccc(O)cc2)c(C)n1-c1ccccc1F	-82.8*	2.4%	-15.5	8.8%	9.5%[15.4 µM]
CCC(=O)NC(c1cccs1)c1cc(Br)c2cccnc2c1O (stereo not given)	/	1.9%	17.4	/	/
CC(C)C(=O)OC1=CN(Cc2ccccc2)S(=O)(=O)c2ccccc21	-12.9	-0.2%	/	/	/
COc1cccc(N2CCN(c3ncnc4c3cnn4-c3ccc(C)cc3C)CC2)c1	/	2.3%	-93.2*	7.94µM*	2.2%
Cc1cc(C)c2c(=O)n(CC(=O)Nc3ccc(Cl)cc3)sc2n1	-25.6	1.1%	-2.9	-10.7%	?
O=C(Cc1ccc(Br)c2ccccc12)N/N=C/c1ccccn1	?	-2.4%	-9.8	25.1µM*	-15.1%[15.4 µM]
COc1ccc([C@]23Cc4cc(OC)c(OC)cc4C(O2)c2c(c4ccccc4oc2=O)O3)cc1	/	3.4%[11.5 µM]	/	/	/
COc1ccc(/C=C/C(=O)N2CCOCC2)cc1OC	9.1	1.6%	1.5	6.4%	-36.8%
O=C(Nc1ccccc1)c1ccc(NC(=O)C2CC2)cc1	0.3	6.0%	-26.0	9.3%	-42.2%
Cc1ccc2[nH]cc(C(c3ccccc3)c3cccs3)c2c1 (stereo not given)	-72.0*	5.5%	/	/	/
COc1ccc(NC(=O)c2ccc(-c3ccc([N+](=O)[O-])cc3)o2)cc1	-29.3	-0.4%	-1.4	0.3%	17.0%
O=C(OCC(=O)c1ccc[nH]1)c1ccc(Cl)c(Cl)c1	-87.1*	/	17.1	8.6%	12.2%
Cc1ccc(NC(=S)NC(=O)/C=C/c2ccco2)c(O)c1	-62.7*	2.9%	0.5	-9.7%	5.5%
Clc1ccc(-c2noc(CSc3nnc(-c4ccncc4)n3-c3ccccc3)n2)cc1	-11.3	0.0%	-16.9	31.6µM*	-34.7%
COc1ccccc1CNC(=O)c1oc2c(c1C)-c1nn(Cc3ccc(Cl)cc3)cc1CC2	-15.2	-3.4%	/	/	/
COc1ccc(CNC(=O)c2ccc3c(=O)n(CCCN4CCCC4=O)c(=S)[nH]c3c2)cc1	-116.5*	5.8%	-1.7	-8.0%	15.9%[15.4 µM]
CSC1=NSC2=NC(=O)/C(=C\c3ccc(OC(=O)c4ccco4)cc3)C(=N)N12	?	-0.7%	-9.9	?	1.9%[15.4 µM]
CCCc1cc(=O)[nH]c(SCc2nc(-c3ccc(C)cc3)no2)n1	11.1	1.5%	/	/	/
CC(=O)c1sc(C(C)(C)C)cc1NC(=O)CCC(=O)O	23.3	?	-3.1	13.7%	8.91µM*
COc1cccc(C(=O)Nc2ccccc2N2CCN(C(=O)c3ccccc3)CC2)c1	-7.9	/	-5.1	25.1µM*	5.5%
COc1cc2ccccc2cc1C(=O)Nc1ccc(C)cc1	-15.9	0.0%	-2.8	31.6µM*	4.8%
COc1ccc(N(C)C(=O)c2ccc3c(Cl)c4c(nc3c2)CCCC4)c(OC)c1	-96.3*	1.5%	18.0	?	-19.5%
Cc1cccc(OCC(=O)N(Cc2ccc(N(C)C)cc2)Cc2ccco2)c1C	-17.3	-0.6%	/	/	/
CCc1c(O)cc2n(c1=O)-c1ccc(Cl)cc1C2(C)C	1.0	-0.2%	-25.1	44.7µM*	?
